Test results from PubChem BioAssay AID485313 (National Center for Advancing Translational Sciences (NCATS), 2010).
The campaign covered roughly 320,000 compounds. About 7,600 (2.4%) were called active. Inconclusive results (about 3%) are left out. What follows is part of a selection rich in actives, with near analogues and random picks from the rest. Values without a mark were called inactive. Calls come from the whole dose curve; as a rule, active = well fitted activation curve with a large enough effect; inconclusive = small, poorly fitted or top-dose-only effect; inactive = no such curve, though single readings can be large or run the other way.

assay: qHTS Assay for NPC1 Promoter Activators; settings: Huh7 NPC1 promoter luciferase reporter, 24 h; series mostly up to 9.22 µM; activation: at the top concentration; note: nearly all actives have a fitted effect of over 60% in size; for activation: % of control where 0% means no effect
Text: NIH Chemical Genomics Center [NCGC] NIH Molecular Libraries Probe Production centers Network [MLPCN] MLPCN Grant: MH089375-01A1 Assay Submitter (PI): Yiannis A. Ioannou NCGC Assay Overview: Niemann Pick Type C (NPC) is a rare neurodegenerative lipidosis that is characterized by lipid storage in the endosomal/lysosomal system. Treatment modalities for this devastating disease are currently non-existent due to the severe obstacles associated with accessing the central nervous system with proteins or genes. The majority of mutations causing NPC disease are missense mutations that are distributed throughout the length of the NPC1 protein, with the most prevalent being the I1061T allele. Although NPC1 mutant proteins may be functional, they are typically trapped in the ER due to misfolding. […] We have developed and optimized a cell based luciferase reporter assay in 1536 well format for the identification of up-regulators of the mutant NPC1 promoter.
The NPC1 promoter is cloned in front of the luciferase reporter gene, therefore NPC promoter activation results in luciferase expression. Frozen stock of the NPC1 promoter transfected Huh7 cells were obtained from the laboratory of Dr. Yiannis Ioannou (The Mount Sinai School of Medicine, New York, NY). Cells were propagated and maintained at NCGC in medium containing RPMI-1640 supplemented with 10% FBS, 2mM L-glutamine, and 50ug/ml penicillin/streptomycin. Cells were harvested in and plated for assays in OP-MEM I reduced-serum medium supplemented with 10% FBS. The Amplite luciferase reporter gene assay kit was purchased from ABD Bioquest and prepared/stored according to manufacturers recommendations. qHTS Assay Setup: 1.#Dispensed 5ul of Huh7 cells stably expressing NPC1-luciferase at a density of 1500 cells per well 1536-well plates. 2.#Incubate cells at 37C, 5% CO2, and 95% humidity for 2 hours. 3.#Transferred 23nl per well of compound in DMSO solution. 4.#Incubated at 37C, 5% CO2, and 95% humidity for 24 hours. 5.#Dispensed 3ul per well of Amplite reagent(ABD Bioquest) per well. 6.#Incubate at ambient for 10 minutes. 7.#Read using the luminescence protocol on the ViewLux plate reader (Perkin Elmer).
Potency is the fitted concentration of half-maximal effect.

Row | Structure (SMILES) | activation [%] | Potency
1 | Cc1cc(C(=O)Nc2ccc(C)c(S(=O)(=O)N3CCOCC3)c2)c2ccccc2n1 | -1.87 | 
2 | CC(=O)c1ccccc1NC(=O)C1CC(=O)N(c2ccc3c(c2)OCCO3)C1 (configuration not stated) | -3.76 | 
3 | O=C(NNC(=O)c1cc2c(s1)CCCC2)c1ccccc1 | 21.2 | 
4 | COc1ccc(NS(=O)(=O)c2ccc3oc(SCC(N)=O)nc3c2)cc1 | -1.37 | 
5 | C=CCN1C(=O)C(Cc2cccc(Cl)c2)S/C1=N/N=C/c1ccco1 (configuration not stated) | -2.22 | 
6 | CCN(C(=O)COC(=O)CCOc1cccc(C)c1)c1c(N)n(Cc2ccccc2)c(=O)[nH]c1=O | -1.56 | 
7 | Cc1noc(C)c1COc1ccc(C(=O)NCCOc2ccccc2)cc1 | 14 | 
8 | COc1ccccc1C(=O)NC(CCSC)C(=O)N1CCN(C(C)=O)CC1 (configuration not stated) | 1.51 | 
9 | CN(CC(=O)Nc1ccc(Cl)cc1)C(=O)c1ccc(COc2ccccc2)cc1 | -7.01 | 
10 | CC(C)CNC(=O)c1cc(-c2ccc(Br)cc2)on1 |  | 3.16 µM (active)
11 | CC1(NC(=O)CCS(=O)(=O)c2ccc(Cl)cc2)CCS(=O)(=O)C1 (configuration not stated) | -0.873 | 
12 | CSCCC(NC(=O)COc1ccccc1)C(=O)N(C)CC(=O)Nc1ccc(C)cc1 (configuration not stated) | -2.11 | 
13 | CCCCc1ccc(NC(=O)CN2C(=O)NC(Cc3ccccc3)C2=O)cc1 (configuration not stated) | -11 | 
14 | O=C(c1ccc(Br)o1)N(c1ccccn1)C1CCCCC1 | 0.227 | 
15 | Cc1ccc(-n2c(C)cc(C(=O)CN3C(=O)C(=O)N(C4CCCC4)C3=O)c2C)cc1 | 1.5 | 
16 | O=c1[nH]c2cccnc2n1-c1ccc([N+](=O)[O-])cc1 | 2.63 | 
17 | CCCc1ccc(OCCNC(=O)c2ccccc2Br)cc1 | 11 | 
18 | O=C(Nc1ccccc1)c1ccc2c(c1)OCCCO2 |  | 0.501 µM (active)
19 | COc1ccc(CNC(=O)COc2ccccc2C(=O)c2cnn(-c3ccccc3)c2)cc1OC | 26.5 | 
20 | Cc1ccc(Nc2nc(-c3ccc(O)cc3O)cs2)nc1 |  | 2 µM (active)
21 | CCN(CC)c1ccc(C(=O)N/N=C/c2ccc(N3CCOCC3)cc2)cc1 | -0.358 | 
22 | Cc1nn(C)cc1/C=N/NC(=O)c1sc2ccccc2c1Cl | 5.43 | 
23 | Cc1ccc(NC(=O)O/N=C/c2cccc([N+](=O)[O-])c2)cc1 | 1.04 | 
24 | CC(C)(C)C(=O)Nc1ccc(-c2cn3cccnc3n2)cc1 |  | 3.16 µM (active)
25 | CN(C)C(CNC(=O)c1ccc(OCc2cn3ccccc3n2)cc1)c1ccco1 (configuration not stated) | 15.6 | 
26 | O=C(c1ccc(F)cc1)n1cc(C(=S)N2CCOCC2)c2ccccc21 | 1.36 | 

Row | Structure (SMILES) | activation [%] | Potency
27 | NC(=O)c1ccsc1NC(=O)COC(=O)COc1ccc(C=O)cc1 | -1.72 | 
28 | CCOc1ccc(OCC(=O)OC(C)C(=O)NC2CCCCC2C)cc1 (configuration not stated) | -1.02 | 
29 | COc1ccc(C2Nc3ccccc3C(=O)N2c2ccc(Cl)cc2)cc1Cn1cc([N+](=O)[O-])cn1 (configuration not stated) |  | 3.98 µM (active)
30 | COc1ccc(/C=N/Nc2cc(N3CCOCC3)nc(C)n2)c(OC)c1 | 1.13 | 
31 | COc1cccc(C2=CC(=O)C[C@H](c3ccc(F)cc3)C2)c1OC | -8.4 | 
32 | O=C(OCC(=O)N1CCN(C(=O)c2ccco2)CC1)c1ccc(Cl)c(Cl)c1 | -4.56 | 
33 | Cc1cc(F)ccc1S(=O)(=O)Nc1ccc(C(=O)N(C)Cc2ccco2)cc1 | -7.8 | 
34 | CCC1(CC)NC(=O)N(CC(=O)OCC(=O)c2cc(C)c(C)cc2C)C1=O | -2.6 | 
35 | O=C(Nc1ccc2c(c1)OCCO2)c1cnccn1 |  | 2.82 µM (active)
36 | COc1cc(C(=O)NNC(=O)CN2C(=O)NC3(CCCC3)C2=O)cc(OC)c1OC | 0.54 | 
37 | CN(C)C(=O)c1ccc(NC(=O)COC(=O)c2cc3c(s2)CCCCC3)cc1 | -5.23 | 
38 | O=C(NCCCNC(=O)c1ccccc1Cl)c1cnccn1 | -0.803 | 
39 | COc1ccc(-c2[nH]nc(-c3ccccc3)c2-c2nc3ccccc3[nH]2)cc1 | -2.46 | 
40 | S=C1NC(c2ccccc2)=NCN1c1ccc(Br)cc1 | 11.1 | 
41 | COCCn1cnnc1SCC(=O)Nc1cccc(S(=O)(=O)N2CCCCC2)c1 | -0.281 | 
42 | CCOc1ccc2nc(C(=O)N3CCCC(C)C3)sc2c1 (configuration not stated) |  | 2 µM (active)
43 | CS(=O)(=O)c1ccc2nc(NC(=O)C3CCCCC3)sc2c1 | 10.5 | 
44 | CC(NC(=O)COC(=O)c1ccc2c(c1)OCO2)c1ccccc1 (configuration not stated) | -0.608 | 
45 | CC(C)c1ccc(NC(=S)NC2CC3C=CC2C3)cc1 (configuration not stated) |  | 3.98 µM (active)
46 | CC1CCCCC12NC(=O)N(CC(=O)OCC(=O)NCc1ccc(F)cc1)C2=O (configuration not stated) | -3.63 | 
47 | CCCn1c(N)c(N(CCOC)C(=O)C2CCCC2)c(=O)[nH]c1=O | -2.43 | 
48 | O=C(CNC(=O)c1ccc2ccccc2c1)Nc1ncccc1O | 1.27 | 
49 | O=C(CSc1nnc2n1CCCN2)c1ccccc1 | 24.4 | 
50 | Cc1cccnc1CC(C)NC(=O)c1cc(COc2cncc(Cl)c2)on1 (configuration not stated) | 26.5 | 
51 | Cc1n[nH]c(=O)c2c(NC(=O)CSc3cc(Cl)ccc3Cl)oc(C)c12 | 2.7 | 
52 | O=C(NCCCc1ccccc1)c1cc(COc2c(F)cccc2F)on1 | 24.8 | 
